Experimental data: PubChem BioAssay (EPA / NIEHS)
Some structures have more than one record in an assay (separate samples or runs), and their calls can disagree. Active and inactive are the calls of the source. How the source made its calls: active means hit-call score of the fitted dose curve at least 0.9, where 1 is the maximum; inactive means score below 0.9.

Assay: ATG_PPRE_CIS: Attagene CIS-FACTORIAL HepG2 Assay for human Peroxisome Proliferator-activated Response Element (PPRE) (AID 2282958)
Settings: HepG2 PPRE cis-element reporter, Attagene transcription factor profiling; actives raise or lower the signal
Protocol: ATG_CIS is a cell-based, multiplexed-readout assay that uses HepG2, a human liver cell line, with measurements taken at 24 hours after chemical dosing in a 24-well plate.ATG_PPRE_CIS is one of 52 assay component(s) measured or calculated from the ATG_CIS assay. It is designed to make measurements of mRNA induction, a form of inducible reporter, as detected with fluorescence intensity signals by Reverse transcription polymerase chain reaction (RT-PCR) and Capillary electrophoresis technology.Data from the assay component ATG_PPRE_CIS was analyzed into 1 assay endpoint. This assay endpoint, ATG_PPRE_CIS, was analyzed with bidirectional fitting relative to DMSO as the negative control and baseline of activity. Using a type of inducible reporter, measures of mRNA for gain or loss-of-signal activity can be used to understand the reporter gene at the transcription factor-level as they relate to the gene PPARA and PPARD and PPARG. Furthermore, this assay endpoint can be referred to as a primary readout, because this assay has produced multiple assay endpoints where this one serves a reporter gene function. To generalize the intended target to other relatable targets, this assay endpoint is annotated to the nuclear receptor intended target family, where the subfamily is non-steroidal.
Human liver HepG2 cells are transiently transfected with multiple reporter transcription units (MRTUs) in 6-well plates using FuGene 6 reagent (Roche; 3 ml FuGene/1 mg DNA). The MRTU constructs are regulated by a cis-regulating element (promoter). […] A major difference between the CIS and TRANS system is that in CIS activities of endogenous TFs are measured, whereas the TRANS assay evaluates changes in activities of exogenous, chimeric NR-Gal4 proteins. […] At the end of 24 hour incubation, total RNA was isolated using TriZol reagent (Invitrogen). The isolated RNA is then reverse-transcribed using oligo(dT) primer and Mo-MLV reverse transcriptase (Invitrogen) with DNAse I (Ambion) treatment for 30 min. The one-tenth of the produced cDNA was amplified by PCR using Taq DNA polymerase (Invitrogen) and two reporter sequence-specific primers. The PCR products were fluorescently labeled by primer extension with 6-arboxyfluorescein (6-FAM) 5'-labeled reporter sequence-specific primer (2 min at 95 C, 20 s at 68 C and 10 min at 72 C) and these products were digested with 5U of HpaI (New England Biolabs) for 2h at 37 C. The fragments were purified using Qiaquick PCR columns (Qiagen), analyzed on an ABI 3130xL genetic analyzer (Applied Biosystems) with peak positions identified by using a set of X-rhodamine (ROX)-labeled MapMarker1000 molecular weight standards (BioVentures). The raw capillary electrophoresis data was processed using Attagraph software (Attagene).

Row | SMILES | outcome | AC50
1 | O=C(O)C(F)(OC(F)(F)C(F)(F)C(F)(F)F)C(F)(F)F (stereo not given) | inactive | 74.8 µM (active)
2 | Nc1cc2c3c(c1)C(c1ccccc1)=N[C@@H](NC(=O)c1cccnc1)C(=O)N3CC2 | inactive | 
3 | NNC(N)=S | inactive | 
4 | OCC(F)(F)OC(F)(F)C(F)(F)OC(F)(F)C(F)(F)OC(F)(F)F | inactive | 
5 | CCOP(=O)(O)C(N)=O | inactive | 
6 | CC(C)(C)c1ccccc1OP(=O)(Oc1ccccc1)Oc1ccccc1 | inactive | 
7 | OCC(F)(F)OC(F)(F)C(F)(F)OC(F)(F)C(F)(F)OC(F)(F)CO | inactive | 
8 | ClC(Cl)=C(c1ccc(Cl)cc1)c1ccccc1Cl |  | 55.3 µM (active)
9 | C=CC(=O)OCC(F)(F)C(F)F | inactive | 
10 | O=P1(N(CCCl)CCCl)NCCCO1 (stereo not given) | inactive | 
11 | CCOP(=S)(OCC)SCSc1ccc(Cl)cc1 | inactive | 
12 | O=S1(=O)OCC2C(CO1)C1(Cl)C(Cl)=C(Cl)C2(Cl)C1(Cl)Cl (stereo not given) | inactive | 
13 | COP(=O)(CCC(=O)NCO)OC | inactive | 
14 | N#Cc1c(-c2ccc(Cl)cc2)[nH]c(C(F)(F)F)c1Br | inactive | 
15 | COP(=O)(O)OC | inactive | 
16 | [N-]=[N+]=[N-] | inactive | 
17 | O=C(O)C(F)(F)C(F)(F)C(=O)O | inactive | 
18 | CC(Cl)CN(C)C (stereo not given) | inactive | 
19 | N#C/C=C/c1ccccc1 | inactive | 
20 | C=C(C)C(=O)OCC1CO1 (stereo not given) | inactive | 

Row | SMILES | outcome | AC50
21 | Nc1ccc(Cl)cc1 | inactive | 
22 | Nc1ccc([N+](=O)[O-])cc1Cl | inactive | 
23 | Cc1cccc(N)c1 | inactive | 
24 | FC(F)(F)C(F)(C(F)(F)F)C(F)(F)C(F)(F)CC1CO1 (stereo not given) | inactive | 
25 | CCCCC(CC)COC(=O)c1c(Br)c(Br)c(Br)c(Br)c1C(=O)OCC(CC)CCCC (stereo not given) | inactive | 
26 | c1cc2c3c(cccc3c1)CC2 | inactive | 
27 | CCCCOCCOP(=O)(OCCOCCCC)OCCOCCCC | inactive | 
28 | CC(=O)c1ccc(-c2ccccc2)cc1 | inactive | 
29 | CCOS(=O)(=O)OCC | inactive | 
30 | CC(O)C(F)(F)C(F)(F)F (stereo not given) | inactive | 
31 | CCNc1nc(Cl)nc(NC(C)(C)C)n1 | inactive | 
32 | Cc1c([N+](=O)[O-])cc2c(c1[N+](=O)[O-])C(C)(C)CC2(C)C | inactive | 
33 | O=P(Oc1ccccc1)(Oc1ccccc1)Oc1ccccc1 | inactive | 
34 | CCOP(=S)(OCC)SCSCC |  | 176 µM (active)
35 | CC1=C(C(=O)Nc2ccccc2)S(=O)(=O)CCO1 | inactive | 
36 | NC(=O)C(F)(F)C(F)(F)F | inactive | 
37 | CCOP(=S)(OCC)SCn1nnc2ccccc2c1=O | inactive | 
38 | O=S(=O)(c1ccc(O)cc1)c1ccc(O)cc1 | inactive | 
39 | Nc1ccc(Sc2ccc(N)cc2)cc1 |  | 51.2 µM (active)
